# Shown are actives, neighbours in structure and some others; about 7.5% of the full set was active somewhere.
# Luc counter = Kinase-Glo luciferase inhibition (counter-screen) | Q27757 | Kinase-Glo luciferase, ATP luminescence, 8 min | Potency, µM (highest dose often 38.3 µM), inactives show at the highest dose activity change, negative = inhibition, hits mostly inhibitors | 200,000 compounds, 0.28% hits | AID 1379; also: % is scaled to controls: 0 for no effect and ±100 for the full control effect; nearly all actives have a fitted effect of over 60% in size
#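 Light output from Kinase-Glo luciferase with luciferin and 10 uM ATP in 50 mM imidazole pH 7.2, KCl, MgCl2, Tween 20, BSA; compound pin-delivered, 8-min ambient incubation, then luminescence read.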
# NPC1 prom act = activates the NPC1 promoter. Huh7 NPC1 promoter luciferase reporter, 24 h. Potency, µM (doses to about 9.22 µM), inactives show at the top dose activation, hits mostly activators. 320,000 compounds, 2.4% hits. AID 485313; also: % of control where 0% means no effect; nearly all actives have a fitted effect of over 60% in size
#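 Luminescence read-out of NPC1 promoter-driven luciferase in stably transfected Huh7 cells; compounds delivered in DMSO and left 24 h at 37C, 5% CO2, qHTS titration format.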
# FLuc counter = inhibits or activates purified firefly luciferase, miR-21 counter-screen; 360,000 compounds, 6.9% hits; Potency, µM (doses to about 57.5 µM), for inactives: at the highest dose activity change, negative = inhibition, usual class: inhibitors; purified FLuc, Km substrates, luminescence inhibition; AID 588342;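 also: plate controls were vehicle for no effect and reference inhibitor for full effect; nearly all actives have a fitted effect of over 55% in size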
# Target sequence (P08659 whole entry, looked up): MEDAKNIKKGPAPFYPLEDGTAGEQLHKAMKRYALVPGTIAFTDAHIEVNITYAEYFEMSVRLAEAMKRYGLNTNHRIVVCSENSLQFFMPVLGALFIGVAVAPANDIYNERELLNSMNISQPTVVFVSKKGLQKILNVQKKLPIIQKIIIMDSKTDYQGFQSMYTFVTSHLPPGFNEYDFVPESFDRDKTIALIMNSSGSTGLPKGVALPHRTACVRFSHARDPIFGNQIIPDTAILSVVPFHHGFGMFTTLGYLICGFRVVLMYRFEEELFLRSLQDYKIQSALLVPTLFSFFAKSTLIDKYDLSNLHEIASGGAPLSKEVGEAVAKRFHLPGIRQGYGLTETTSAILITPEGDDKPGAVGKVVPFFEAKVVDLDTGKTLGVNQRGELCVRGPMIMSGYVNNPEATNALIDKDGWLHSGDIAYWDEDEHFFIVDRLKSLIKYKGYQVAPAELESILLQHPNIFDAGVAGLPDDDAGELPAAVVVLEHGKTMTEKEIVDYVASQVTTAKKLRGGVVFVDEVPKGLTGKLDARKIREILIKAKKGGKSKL
#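 Purified P. pyralis luciferase, 10 nM final, with Km-level 10 uM D-luciferin and 10 uM ATP in 50 mM Tris acetate pH 7.5, 10 mM Mg acetate, 0.01% Tween-20, 0.05% BSA; 6-point qHTS titration about 60 µM downward; luminescence read.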
# Rab9 promoter act = activates the Rab9 promoter. Huh7 Rab9 promoter-luciferase reporter, luminescence, 24 h. 320,000 compounds, 2.8% hits. Potency, µM (titrated, usually from 9.22 µM), for the others: top-dose activation, negative = inhibition, usual class: activators; also: % of control where 0% means no effect; nearly all actives have a fitted effect of over 60% in size
#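 Huh7 cells stably carrying a Rab9 promoter-luciferase reporter, 1500 cells per well in OP-MEM I with 10% FBS, treated with compound 24 hours at 37C. Luciferase activity read by luminescence after 10 minutes with Amplite reagent.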
# SMN2 splice enh = increases expression of the SMN2 splice variant. HEK293 SMN2-luciferase splicing reporter, luminescence, 30-36 h. Potency, µM (series often up to 46.1 µM), for inactives: at the highest dose activity change, positive = activation, hits mostly activators. 210,000 compounds, 2.8% hits; also: % of control where 0% means no effect; nearly all actives have a fitted effect of over 55% in size
#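 qHTS luciferase splicing reporter: luminescence rises when SMN2 exon 7 is included in transfected HEK293 cells. Compound exposure lasted 30-36 h at 37C, with 4.5 mM final sodium butyrate as control, followed by a ONE-Glo read.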
# ELG1 genotox = induces genotoxicity in HEK293T cells with luciferase-tagged ELG1 | HEK293T ELG1-luciferase reporter, luminescence, 16 h | Potency, µM (titrated, usually from 46 µM), for inactives: at the top dose activity change, positive = activation, usual class: activators | 330,000 compounds, 1.3% hits; also: % of control where 0% means no effect; nearly all actives have a fitted effect of over 60% in size
#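 Genotoxic stress is detected as increased luminescence from luciferase-tagged ELG1 in HEK293T cells, measured with ONE-Glo after a 16 hr treatment at 37 °C.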
# Numbers without * were called inactive; u = inconclusive; x = not tested or not shown; [ ] = remark or other dose. Calls follow the shape of the dose curve; as a rule, active = well fitted curve in the direction sought with a large enough effect; inconclusive = small, poorly fitted or top-dose-only effect, or another doubt; inactive = no such curve, though single readings can be large; an effect the other way counts as inactive or inconclusive. Potency is read from the fitted curve at half-maximal effect.
SMILES,Luc counter,NPC1 prom act,FLuc counter,Rab9 promoter act,SMN2 splice enh,ELG1 genotox
O=C1NC(=S)N/C1=C/c1ccc2ccccc2c1,x,14%,-18%,29%,x,7%
COc1cc(C(=O)NCCOc2ccccc2)cc(OC)c1OC,x,1%,-6%,-1%[1.84 µM],x,8%
O=C(CCCc1ccccc1)Nc1ccc2c(c1)OCCO2,1%,0.5µM*,2.1µM*,0.45µM*,6.3µM*,2.1µM*
COc1ccc(Oc2ccc(-c3ccn[nH]3)cc2)cc1,x,u,24µM*,u,x,10%
Cc1cc(C)c2nc(-c3ccccn3)cc(C(=O)NCc3cc(C)n(C)n3)c2c1,-2%,-1%,-7%,-4%,13%,u
Cc1cc(/C=N/NC(=O)c2cccc([N+](=O)[O-])c2)c(C)n1-c1ccccc1,-2%,0%,1.7µM*,20%,27%,u
CCOc1cc(/C=C2\C(=O)N(c3ccc(C(N)=O)cc3)N=C2C)ccc1OC(=O)c1cccs1,-1%,-1%,u,6%,-3%,8%
CN(C)c1ccc(-c2nnn(Cc3ccccc3Br)n2)cc1,-2%,u,13µM*,u,12%,u
CC#CCC1(C(=O)OC)C(=O)NC[C@H]1c1ccccc1 (stereo partly specified),-1%,x,x,x,-7%,x
CCc1sc(C(=O)Nc2ncccc2C)cc1C,x,22%,u,25%,x,23%
COc1ccc(C2C=C(c3ccccc3)Nc3nc(NC(=O)/C=C/c4ccccc4OC)nn32)cc1 (stereo unspecified),x,x,-7%,x,x,x
Nc1cccc(-c2nc3ccccc3s2)c1,-9%,3.2µM*,1.2µM*,4µM*,57%,3.7µM*
Nc1ccc2nc(-c3cc(Cl)c(N)c(Cl)c3)[nH]c2c1,u,u,6µM*,3.2µM*,16µM*,u
O=C(O)CCC(=O)NNC(=O)c1cccc(Cl)c1,2%,0%,6%,-4%,8%,2%
CC(=O)c1ccc(S(=O)(=O)Nc2ccc(-c3ccc(N4CCCCC4)nn3)cc2)cc1,x,x,8.5µM*,x,x,x
CC(C)NC(=O)/C(C#N)=C/c1ccc2c(c1)OCCO2,0%,-2%,9.5µM*,4%,2%,23%
COc1ccc(-c2nc(C(=O)O)cs2)cc1OC,1%,12%,u,15%,-10%,7%
C/C=C\C=C/C(=O)Nc1cccc(C2=NOC3(C2)C[C@@H](C(N)=O)N(C(=O)/C=C/CC)C3)c1 (stereo partly specified),x,2%,17µM*,10%,x,4%
O=C(Nc1ccc2c(c1)OCCO2)C1CC1c1ccccc1 (stereo unspecified),-1%,u,9.5µM*,4µM*,11µM*,u
Cc1ccc(-n2nc3c(N4CCC(C(=O)NC(C)c5ccccc5)CC4)nnc(C)c3c2C)cc1 (stereo unspecified),x,x,5%,x,x,x
O=C(OCc1ccccc1)c1cccc(-c2nnn(Cc3ccccc3)n2)c1,-6%,27%,-3%,17%,7.9µM*,u
Oc1ccc2ccccc2c1/C=N/n1cnnc1,2%,-6%,-1%,0%,4%,0%
O=C(Nc1nc(-c2ccc(Br)cc2)ns1)c1ccccc1F,x,x,-12%,x,x,x
Cc1nn2c(=O)cc(COC(=O)c3cccc(NC(=O)COc4ccccc4C)c3)nc2s1,x,x,24µM*,x,x,x
COc1ccc(-c2cc(-c3ccc(OC)cc3)[nH]n2)cc1,14%,2.8µM*,8.5µM*,u,10%,u
O=C(COc1ccc(Cl)cc1Cl)Nc1ccc(CN2CCOCC2)cc1,x,-1%,-19%,-3%,x,1%
COc1ccc(OC)c(Nc2nc(-c3sc(N)nc3C)cs2)c1,0%,-1%,-2%,-4%,-16%,3%
O=C1CCc2cc(NS(=O)(=O)c3ccc(F)cc3)cc3c2N1CC3,x,-3%,2%,-1%,x,u
C/C(=N\NC(=O)c1cc(Br)ccc1O)c1ccccn1,x,u,17µM*,u,x,21µM*
Cc1nc(N2CCCCC2)c2sc(=S)n(C)c2n1,3%,-1%,1%,-11%,-116%,21µM*
